Holding throughout (test): DAPPL (digital affinity profiling via proximity ligation, sequencing); 10 mM Tris-HCl pH 7.5, 50 mM NaCl, 1 mM DTT, 4% glycerol, room temperature, 30 min; GST-TFs on glutathione beads, 16-mer random dsDNA library, 0.1% formaldehyde crosslink after washing; high values mean tight binding
The target of one assay is T1, FLI1 (Homo sapiens, UniProt Q01543 1-452).
T1 sequence: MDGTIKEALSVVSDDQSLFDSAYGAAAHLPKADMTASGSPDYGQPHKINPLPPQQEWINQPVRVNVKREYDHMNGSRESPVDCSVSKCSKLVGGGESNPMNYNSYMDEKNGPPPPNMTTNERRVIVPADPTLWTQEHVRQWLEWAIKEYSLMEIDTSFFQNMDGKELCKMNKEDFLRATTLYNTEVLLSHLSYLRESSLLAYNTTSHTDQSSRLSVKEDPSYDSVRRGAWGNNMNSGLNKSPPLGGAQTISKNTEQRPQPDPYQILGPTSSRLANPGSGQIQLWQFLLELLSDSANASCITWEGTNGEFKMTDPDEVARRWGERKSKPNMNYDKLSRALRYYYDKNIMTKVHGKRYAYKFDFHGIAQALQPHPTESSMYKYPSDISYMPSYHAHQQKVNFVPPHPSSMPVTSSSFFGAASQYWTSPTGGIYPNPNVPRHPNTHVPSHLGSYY
Particulars: protein: recombinant; tags: N-terminal GST; dsDNA, one strand shown. The essentials:
(§1)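 Yeast served to express human transcription factors as GST fusions, which were then captured on glutathione beads and labelled with DNA barcodes. Pooled with a tag-only sample, they were incubated with 200 nmole of a 16-mer random double-stranded DNA library for 30 min at room temperature in Tris/NaCl/DTT/glycerol buffer, washed, crosslinked with 0.1% formaldehyde, ligated by proximity, amplified by PCR and sequenced. Dividing each hexamer's read frequency for a factor by its frequency for the tag-only sample gives the binding signal.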

A further assay concerns the target T2, ELK1 (Homo sapiens, UniProt P19419 1-428).
T2 sequence: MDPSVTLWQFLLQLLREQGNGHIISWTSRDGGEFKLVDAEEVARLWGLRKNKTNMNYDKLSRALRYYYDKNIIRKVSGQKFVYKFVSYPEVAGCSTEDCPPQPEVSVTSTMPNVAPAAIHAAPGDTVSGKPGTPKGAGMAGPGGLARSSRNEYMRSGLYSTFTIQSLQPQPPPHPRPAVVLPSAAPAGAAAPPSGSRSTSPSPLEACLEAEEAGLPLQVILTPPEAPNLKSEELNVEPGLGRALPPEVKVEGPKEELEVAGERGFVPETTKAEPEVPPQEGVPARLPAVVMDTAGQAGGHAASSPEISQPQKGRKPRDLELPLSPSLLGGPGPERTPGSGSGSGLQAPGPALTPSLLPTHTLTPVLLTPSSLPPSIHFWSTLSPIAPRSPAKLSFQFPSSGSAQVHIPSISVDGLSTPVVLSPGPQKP
Particulars: protein: recombinant; tags: N-terminal GST; dsDNA, one strand shown. Summed up:
as §1

In a further assay the target is T3, GABPA (Homo sapiens, UniProt Q06546 1-454).
T3 sequence: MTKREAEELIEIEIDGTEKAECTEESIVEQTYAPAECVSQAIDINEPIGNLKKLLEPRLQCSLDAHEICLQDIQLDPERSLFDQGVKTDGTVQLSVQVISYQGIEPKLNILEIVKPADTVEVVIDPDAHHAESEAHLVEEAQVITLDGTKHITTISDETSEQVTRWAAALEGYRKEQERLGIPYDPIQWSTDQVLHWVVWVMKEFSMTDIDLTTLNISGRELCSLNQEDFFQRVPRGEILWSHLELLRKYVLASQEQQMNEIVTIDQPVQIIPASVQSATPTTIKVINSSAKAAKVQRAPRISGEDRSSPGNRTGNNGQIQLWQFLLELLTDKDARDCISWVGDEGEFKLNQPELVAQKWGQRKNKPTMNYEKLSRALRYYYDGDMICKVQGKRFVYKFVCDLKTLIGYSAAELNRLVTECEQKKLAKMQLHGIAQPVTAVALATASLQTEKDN
Particulars: protein: recombinant; tags: N-terminal GST; dsDNA, one strand shown. Summed up:
as §1

In the next assay the target is T4, ERG (Homo sapiens, UniProt P11308 1-479).
T4 sequence: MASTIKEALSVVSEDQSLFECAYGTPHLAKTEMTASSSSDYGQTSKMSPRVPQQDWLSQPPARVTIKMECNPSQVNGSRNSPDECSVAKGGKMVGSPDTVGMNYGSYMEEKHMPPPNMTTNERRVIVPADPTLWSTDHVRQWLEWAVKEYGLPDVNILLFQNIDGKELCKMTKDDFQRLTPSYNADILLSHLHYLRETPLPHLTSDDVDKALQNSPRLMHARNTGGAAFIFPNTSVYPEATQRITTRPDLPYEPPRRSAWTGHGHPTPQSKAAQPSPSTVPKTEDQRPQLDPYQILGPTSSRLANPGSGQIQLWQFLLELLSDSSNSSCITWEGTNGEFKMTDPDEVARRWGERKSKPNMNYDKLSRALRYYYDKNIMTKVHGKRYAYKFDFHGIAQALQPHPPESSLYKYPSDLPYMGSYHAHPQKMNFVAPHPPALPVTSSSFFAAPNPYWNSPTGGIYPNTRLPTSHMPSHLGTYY
Particulars: protein: recombinant; tags: N-terminal GST; dsDNA, one strand shown. Summed up:
as §1

Another assay has as its target ELF1 (Homo sapiens, UniProt P32519 1-619). Particulars: protein: recombinant; tags: N-terminal GST; dsDNA, one strand shown. The essentials:
as §1

The next assay addresses T5, EHF (Homo sapiens, UniProt Q9NZC4 1-300).
T5 sequence: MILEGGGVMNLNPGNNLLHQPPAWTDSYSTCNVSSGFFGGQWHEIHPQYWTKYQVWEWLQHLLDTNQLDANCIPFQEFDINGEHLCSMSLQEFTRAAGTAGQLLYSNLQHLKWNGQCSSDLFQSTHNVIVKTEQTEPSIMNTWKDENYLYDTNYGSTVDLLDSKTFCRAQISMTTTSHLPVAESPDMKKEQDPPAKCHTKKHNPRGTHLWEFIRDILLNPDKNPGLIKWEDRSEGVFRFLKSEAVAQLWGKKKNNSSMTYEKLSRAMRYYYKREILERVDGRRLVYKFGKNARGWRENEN
Particulars: protein: recombinant; tags: N-terminal GST; dsDNA, one strand shown. The essentials: as §1

The target in another assay is SPI1 (Homo sapiens, UniProt P17947 1-270). Particulars: protein: recombinant; tags: N-terminal GST; dsDNA, one strand shown. Summed up: as §1
Another assay has as its target SPIB (Homo sapiens, UniProt Q01892 1-262). Particulars: protein: recombinant; tags: N-terminal GST; dsDNA, one strand shown. Summed up:
as §1

A further assay has as its target T6, ELK3 (Homo sapiens, UniProt P41970 1-407).
T6 sequence: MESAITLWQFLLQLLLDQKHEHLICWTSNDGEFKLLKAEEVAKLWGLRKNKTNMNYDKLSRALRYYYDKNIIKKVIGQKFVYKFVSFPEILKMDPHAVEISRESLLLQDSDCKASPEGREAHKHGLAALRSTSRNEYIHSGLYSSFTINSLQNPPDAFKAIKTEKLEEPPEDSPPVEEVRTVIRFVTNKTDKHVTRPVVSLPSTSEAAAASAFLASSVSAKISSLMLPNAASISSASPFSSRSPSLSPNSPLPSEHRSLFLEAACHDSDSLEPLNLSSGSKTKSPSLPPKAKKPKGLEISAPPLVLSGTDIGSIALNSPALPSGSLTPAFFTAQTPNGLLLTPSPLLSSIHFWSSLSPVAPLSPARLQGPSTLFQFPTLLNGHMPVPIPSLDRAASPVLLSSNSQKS
Particulars: protein: recombinant; tags: N-terminal GST; dsDNA, one strand shown. Summed up:
as §1

A further assay deals with T7, FEV (Homo sapiens, UniProt Q99581 1-238).
T7 sequence: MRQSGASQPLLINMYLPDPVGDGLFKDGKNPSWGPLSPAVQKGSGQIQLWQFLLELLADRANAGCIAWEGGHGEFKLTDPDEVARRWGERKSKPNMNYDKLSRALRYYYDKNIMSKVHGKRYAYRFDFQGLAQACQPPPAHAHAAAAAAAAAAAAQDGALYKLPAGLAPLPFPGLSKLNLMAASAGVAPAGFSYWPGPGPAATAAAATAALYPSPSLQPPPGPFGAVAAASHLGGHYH
Particulars: protein: recombinant; tags: N-terminal GST; dsDNA, one strand shown. The essentials:
as §1

The next assay deals with ETV5 (Homo sapiens, UniProt P41161 1-510). Particulars: protein: recombinant; tags: N-terminal GST; dsDNA, one strand shown. The essentials: as §1
A further assay has as its target HSF1 (Homo sapiens, UniProt Q00613 1-529). Particulars: protein: recombinant; tags: N-terminal GST; chain copies: 3; dsDNA, one strand shown. The essentials: as §1
A further assay addresses T8, SPIC (Homo sapiens, UniProt Q8N5J4 1-248).
T8 sequence: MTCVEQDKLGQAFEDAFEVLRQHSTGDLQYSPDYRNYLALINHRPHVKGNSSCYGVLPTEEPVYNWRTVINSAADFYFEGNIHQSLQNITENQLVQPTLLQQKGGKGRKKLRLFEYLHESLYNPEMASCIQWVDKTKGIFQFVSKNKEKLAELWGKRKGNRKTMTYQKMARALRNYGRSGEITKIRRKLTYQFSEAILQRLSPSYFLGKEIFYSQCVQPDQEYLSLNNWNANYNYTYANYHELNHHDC
Particulars: protein: recombinant; tags: N-terminal GST; dsDNA, one strand shown. Summed up: as §1

The next assay has as its target ELF4 (Homo sapiens, UniProt Q99607 1-663). Particulars: protein: recombinant; tags: N-terminal GST; dsDNA, one strand shown. Summed up: as §1
Another assay has as its target T9, ELK4 (Homo sapiens, UniProt P28324-2 1-405).
T9 sequence: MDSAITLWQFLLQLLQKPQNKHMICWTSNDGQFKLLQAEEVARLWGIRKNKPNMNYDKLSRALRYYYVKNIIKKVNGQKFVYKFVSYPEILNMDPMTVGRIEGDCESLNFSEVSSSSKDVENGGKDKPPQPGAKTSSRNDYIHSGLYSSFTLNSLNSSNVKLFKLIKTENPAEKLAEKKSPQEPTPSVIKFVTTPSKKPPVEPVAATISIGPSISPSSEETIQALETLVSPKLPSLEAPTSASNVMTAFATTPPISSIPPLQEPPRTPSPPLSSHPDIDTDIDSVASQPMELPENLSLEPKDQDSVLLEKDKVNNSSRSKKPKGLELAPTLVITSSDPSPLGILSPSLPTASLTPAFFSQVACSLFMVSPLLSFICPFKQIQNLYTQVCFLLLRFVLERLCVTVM
Particulars: protein: recombinant; tags: N-terminal GST; dsDNA, one strand shown. Summed up:
as §1

The target of a further assay is T10, ETV2 (Homo sapiens, UniProt O00321 1-342).
T10 sequence: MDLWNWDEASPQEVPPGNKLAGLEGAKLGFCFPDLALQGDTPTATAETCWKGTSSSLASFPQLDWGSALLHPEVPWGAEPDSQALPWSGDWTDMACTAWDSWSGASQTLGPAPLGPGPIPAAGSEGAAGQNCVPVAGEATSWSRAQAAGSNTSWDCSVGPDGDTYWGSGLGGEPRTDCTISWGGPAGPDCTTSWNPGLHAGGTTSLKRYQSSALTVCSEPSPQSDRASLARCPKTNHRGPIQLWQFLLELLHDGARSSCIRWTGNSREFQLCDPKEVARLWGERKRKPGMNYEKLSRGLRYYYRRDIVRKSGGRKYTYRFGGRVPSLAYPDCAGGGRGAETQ
Particulars: protein: recombinant; tags: N-terminal GST; dsDNA, one strand shown. The essentials: as §1

A further assay concerns the target T11, ELF3 (Homo sapiens, UniProt P78545 1-371).
T11 sequence: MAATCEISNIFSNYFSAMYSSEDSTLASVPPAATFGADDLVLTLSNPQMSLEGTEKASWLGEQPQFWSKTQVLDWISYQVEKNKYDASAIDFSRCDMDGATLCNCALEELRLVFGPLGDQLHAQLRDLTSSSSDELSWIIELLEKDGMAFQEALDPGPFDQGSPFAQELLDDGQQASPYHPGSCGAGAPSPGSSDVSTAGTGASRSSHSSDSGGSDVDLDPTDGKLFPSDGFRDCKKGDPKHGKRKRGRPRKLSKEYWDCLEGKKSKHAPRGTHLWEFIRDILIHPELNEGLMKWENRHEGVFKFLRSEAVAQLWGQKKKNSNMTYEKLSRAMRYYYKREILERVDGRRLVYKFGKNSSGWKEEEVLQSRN
Particulars: protein: recombinant; tags: N-terminal GST; dsDNA, one strand shown. Summed up:
as §1

Another assay concerns the target CRX (Homo sapiens, UniProt O43186 1-299). Particulars: protein: recombinant; tags: N-terminal GST; dsDNA, one strand shown. Summed up: as §1
The target of a further assay is ETV1 (Homo sapiens, UniProt P50549 1-477). Particulars: protein: recombinant; tags: N-terminal GST; dsDNA, one strand shown. The essentials: as §1

For one sequence, binding signal results are on record in article PMC7862700, “An all-to-all approach to the identification of sequence-specific readers for epigenetic DNA modifications on cytosine”.

CRX, sequence (O43186 whole entry): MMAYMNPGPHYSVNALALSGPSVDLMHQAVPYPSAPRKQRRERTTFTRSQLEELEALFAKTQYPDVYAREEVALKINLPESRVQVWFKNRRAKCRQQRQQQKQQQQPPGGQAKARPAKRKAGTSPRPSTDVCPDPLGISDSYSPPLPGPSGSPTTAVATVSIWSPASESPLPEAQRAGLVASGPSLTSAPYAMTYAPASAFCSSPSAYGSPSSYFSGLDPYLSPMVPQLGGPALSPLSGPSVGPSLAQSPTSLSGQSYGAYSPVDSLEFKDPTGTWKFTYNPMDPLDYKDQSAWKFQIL
SPIB, sequence (Q01892 whole entry): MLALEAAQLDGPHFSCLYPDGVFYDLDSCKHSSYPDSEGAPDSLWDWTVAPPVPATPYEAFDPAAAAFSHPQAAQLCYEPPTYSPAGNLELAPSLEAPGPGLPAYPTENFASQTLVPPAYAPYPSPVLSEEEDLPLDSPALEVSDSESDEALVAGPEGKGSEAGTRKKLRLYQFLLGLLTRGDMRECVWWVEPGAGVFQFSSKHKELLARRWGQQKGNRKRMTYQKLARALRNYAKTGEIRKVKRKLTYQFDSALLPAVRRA
ELF1, sequence (P32519 whole entry): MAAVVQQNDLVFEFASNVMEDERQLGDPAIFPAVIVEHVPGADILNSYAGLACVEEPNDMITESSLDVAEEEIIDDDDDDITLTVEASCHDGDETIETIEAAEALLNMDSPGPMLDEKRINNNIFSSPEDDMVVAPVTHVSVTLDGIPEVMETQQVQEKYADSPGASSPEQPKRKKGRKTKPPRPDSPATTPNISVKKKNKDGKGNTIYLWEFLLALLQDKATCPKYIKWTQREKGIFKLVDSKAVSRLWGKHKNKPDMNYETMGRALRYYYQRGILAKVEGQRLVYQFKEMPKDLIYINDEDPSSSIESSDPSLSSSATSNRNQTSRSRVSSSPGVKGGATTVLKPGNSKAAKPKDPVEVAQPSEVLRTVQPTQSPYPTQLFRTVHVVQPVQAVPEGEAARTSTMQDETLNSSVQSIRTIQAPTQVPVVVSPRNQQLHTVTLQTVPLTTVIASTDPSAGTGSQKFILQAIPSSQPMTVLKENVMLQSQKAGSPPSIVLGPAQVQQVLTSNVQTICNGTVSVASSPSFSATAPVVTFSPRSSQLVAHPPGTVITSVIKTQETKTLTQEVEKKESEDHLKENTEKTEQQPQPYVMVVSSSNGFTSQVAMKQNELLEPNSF
ELF4, sequence (Q99607 whole entry): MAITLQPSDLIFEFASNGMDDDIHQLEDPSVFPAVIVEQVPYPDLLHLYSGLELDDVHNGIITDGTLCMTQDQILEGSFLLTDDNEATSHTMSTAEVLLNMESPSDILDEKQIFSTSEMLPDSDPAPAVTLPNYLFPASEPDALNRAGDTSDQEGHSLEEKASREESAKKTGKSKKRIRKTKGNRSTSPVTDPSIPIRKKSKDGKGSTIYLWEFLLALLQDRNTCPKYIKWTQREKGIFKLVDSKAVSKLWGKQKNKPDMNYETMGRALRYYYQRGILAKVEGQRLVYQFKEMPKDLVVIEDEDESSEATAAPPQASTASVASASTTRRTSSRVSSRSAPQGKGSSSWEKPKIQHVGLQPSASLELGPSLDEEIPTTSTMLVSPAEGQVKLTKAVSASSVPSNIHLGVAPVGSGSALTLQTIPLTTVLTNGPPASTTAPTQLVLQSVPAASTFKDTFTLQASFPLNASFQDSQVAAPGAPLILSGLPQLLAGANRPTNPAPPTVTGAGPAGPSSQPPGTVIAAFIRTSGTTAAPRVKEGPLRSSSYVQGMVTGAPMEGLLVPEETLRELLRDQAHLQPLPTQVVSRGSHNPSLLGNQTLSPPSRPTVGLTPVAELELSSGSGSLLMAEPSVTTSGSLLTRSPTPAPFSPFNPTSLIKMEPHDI
ETV1, sequence (P50549 whole entry): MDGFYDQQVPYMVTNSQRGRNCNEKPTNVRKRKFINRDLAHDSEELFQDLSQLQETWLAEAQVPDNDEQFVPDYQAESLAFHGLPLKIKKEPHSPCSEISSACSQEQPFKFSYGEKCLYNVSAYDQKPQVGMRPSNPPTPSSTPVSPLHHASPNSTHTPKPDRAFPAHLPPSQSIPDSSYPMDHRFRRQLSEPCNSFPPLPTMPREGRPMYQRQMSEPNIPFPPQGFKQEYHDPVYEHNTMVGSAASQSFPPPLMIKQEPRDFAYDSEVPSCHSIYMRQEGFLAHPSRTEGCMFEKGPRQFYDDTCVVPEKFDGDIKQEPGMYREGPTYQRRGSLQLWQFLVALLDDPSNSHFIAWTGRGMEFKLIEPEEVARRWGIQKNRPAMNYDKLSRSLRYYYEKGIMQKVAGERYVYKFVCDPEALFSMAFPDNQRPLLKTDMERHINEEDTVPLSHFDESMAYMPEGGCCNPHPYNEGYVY
HSF1, sequence (Q00613 whole entry): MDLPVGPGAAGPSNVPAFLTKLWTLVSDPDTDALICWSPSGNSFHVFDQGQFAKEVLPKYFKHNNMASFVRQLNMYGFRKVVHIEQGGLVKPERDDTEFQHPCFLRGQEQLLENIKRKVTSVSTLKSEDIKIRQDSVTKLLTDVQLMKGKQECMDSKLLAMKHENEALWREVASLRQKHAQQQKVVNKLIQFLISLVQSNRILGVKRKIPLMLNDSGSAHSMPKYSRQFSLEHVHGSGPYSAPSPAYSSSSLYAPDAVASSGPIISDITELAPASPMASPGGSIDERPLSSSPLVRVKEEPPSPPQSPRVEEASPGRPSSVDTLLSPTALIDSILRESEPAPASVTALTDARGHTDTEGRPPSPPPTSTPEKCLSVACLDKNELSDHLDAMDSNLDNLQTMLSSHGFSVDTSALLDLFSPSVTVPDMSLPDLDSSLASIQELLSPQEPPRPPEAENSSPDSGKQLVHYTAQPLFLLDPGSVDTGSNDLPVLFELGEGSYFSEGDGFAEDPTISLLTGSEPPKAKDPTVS
ETV5, sequence (P41161 whole entry): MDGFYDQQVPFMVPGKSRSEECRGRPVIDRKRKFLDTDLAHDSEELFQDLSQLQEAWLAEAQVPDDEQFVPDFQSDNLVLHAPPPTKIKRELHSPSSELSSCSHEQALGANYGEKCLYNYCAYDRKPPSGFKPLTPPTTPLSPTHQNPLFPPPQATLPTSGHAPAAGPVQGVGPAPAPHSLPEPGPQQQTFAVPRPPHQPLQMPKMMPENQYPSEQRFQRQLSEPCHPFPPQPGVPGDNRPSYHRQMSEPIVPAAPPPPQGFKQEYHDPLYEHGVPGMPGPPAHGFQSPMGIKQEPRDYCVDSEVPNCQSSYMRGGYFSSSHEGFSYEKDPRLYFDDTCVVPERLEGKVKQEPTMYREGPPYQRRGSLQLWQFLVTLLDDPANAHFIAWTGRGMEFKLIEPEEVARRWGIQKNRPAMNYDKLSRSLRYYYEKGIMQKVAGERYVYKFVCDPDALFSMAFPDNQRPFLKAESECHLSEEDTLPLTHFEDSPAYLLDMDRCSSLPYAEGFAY

For the sequence CCCACT, the binding signal is 1.36 fold enrichment (6-mer frequency, TF over GST control) with FLI1; 1.45 fold enrichment (6-mer frequency, TF over GST control) in the assay with ELK1; 1.26 fold enrichment (6-mer frequency, TF over GST control) in the assay with GABPA; 1.35 fold enrichment (6-mer frequency, TF over GST control) with ERG; 1.38 fold enrichment (6-mer frequency, TF over GST control) with ELF1; 1.46 fold enrichment (6-mer frequency, TF over GST control) in the assay with EHF. Further, the binding signal in the assay with SPI1 was 1.39 fold enrichment (6-mer frequency, TF over GST control); with SPIB, 1.26 fold enrichment (6-mer frequency, TF over GST control); with ELK3 it was 1.42 fold enrichment (6-mer frequency, TF over GST control); in the assay with FEV it was 1.5 fold enrichment (6-mer frequency, TF over GST control); with ETV5 it was 1.33 fold enrichment (6-mer frequency, TF over GST control); with HSF1 it was 1.07 fold enrichment (6-mer frequency, TF over GST control). Also, the binding signal with SPIC is 1.27 fold enrichment (6-mer frequency, TF over GST control); in the assay with ELF4, 1.43 fold enrichment (6-mer frequency, TF over GST control); with ELK4 it was 1.24 fold enrichment (6-mer frequency, TF over GST control); with ETV2, 1.37 fold enrichment (6-mer frequency, TF over GST control); in the assay with ELF3, 1.18 fold enrichment (6-mer frequency, TF over GST control); in the assay with CRX, 1.14 fold enrichment (6-mer frequency, TF over GST control). The binding signal with ETV1 is 1.34 fold enrichment (6-mer frequency, TF over GST control).
